According to PubChem BioAssay (EPA / NIEHS):
Calls of active or inactive are those of the source. Rule for the calls: active = hit-call score of the fitted dose curve at least 0.9, where 1 is the maximum; inactive = score below 0.9.

test: ATG_M_32_CIS: Attagene CIS-FACTORIAL HepG2 Assay for M32 Transcription Factor (Internal Marker) (AID 2282949); conditions: HepG2 Attagene cis-factorial M32 reporter, mRNA; actives raise or lower the signal;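 note: background control marker of the multiplexed CIS panel rather than a real target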
Method in brief: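 HepG2 human liver cells transiently transfected with cis-promoter-driven multiple reporter transcription units, dosed 24 h. Reporter mRNA quantified by RT-PCR, FAM-labelled primer extension, HpaI digest and capillary electrophoresis; bidirectional fit versus DMSO baseline.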

| Structure (SMILES) | outcome |
| --- | --- |
| CCOc1ccc(N)cc1 | inactive |
| O=C(NC(=O)c1c(F)cccc1F)Nc1cc(Cl)c(Oc2ncc(C(F)(F)F)cc2Cl)c(Cl)c1 | inactive |
| CN(N=O)c1ccc([N+](=O)[O-])cc1 | inactive |
| CCOC(=O)C(SP(=S)(OC)OC)c1ccccc1 (configuration not stated) | inactive |
| COC(F)(C(F)(F)C(F)(F)F)C(F)(C(F)(F)F)C(F)(F)F (configuration not stated) | inactive |
| OC(Cc1ccccc1Cl)(Cn1[nH]cnc1=S)C1(Cl)CC1 (configuration not stated) | inactive |
| CC(F)(F)CC(F)(F)F | inactive |
| O=C/C(Cl)=C(/Cl)C(=O)O | inactive |
| COc1nn(C(=O)NS(=O)(=O)c2ccccc2OC(F)(F)F)c(=O)n1C | inactive |
| Cc1ccc(CCl)cc1 | inactive |
| Cl[C@H]1OCCO[C@@H]1Cl | inactive |
| NC(=O)CCl | inactive |
| CC(C)[C@@H](Nc1ccc(C(F)(F)F)cc1Cl)C(=O)OC(C#N)c1cccc(Oc2ccccc2)c1 (some centres not stated) | inactive |
| Cc1cc(C(C)(C)c2ccc(O)c(C)c2)ccc1O | inactive |
| CC1(C)[C@H](C(=O)O[C@H](C#N)c2cccc(Oc3ccccc3)c2)[C@@H]1/C=C(\Cl)C(F)(F)F | inactive |
| ClCCCCl | inactive |
| Cc1ccccc1OP(=O)(Oc1ccccc1)Oc1ccccc1 | inactive |
| CCN(N=O)C(N)=O | inactive |

test: ATG_M_06_CIS: Attagene CIS-FACTORIAL HepG2 Assay for M06 Transcription Factor (Internal Marker) (AID 2282950); conditions: HepG2 Attagene CIS-FACTORIAL M06 internal marker reporter; actives raise or lower the signal
Method in brief: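 HepG2 liver cells, 24 h exposure. Reporter transcripts from transfected cis-element constructs quantified by RT-PCR/capillary electrophoresis fluorescence. Bidirectional curve fit against DMSO.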

| Structure (SMILES) | outcome |
| --- | --- |
| O=S1(=O)OC(c2cc(Br)c(O)c(Br)c2)(c2cc(Br)c(O)c(Br)c2)c2ccccc21 | inactive |
| Cc1cc(Cl)ccc1OCCCC(=O)O | inactive |
| C#C[C@]1(O)CC[C@H]2[C@@H]3CCC4=CC(=O)CC[C@]4(C)[C@H]3CC[C@@]21C | inactive |
| C[C@@H]1O[C@@H](O[C@H]2C[C@@H](O)[C@]3(CO)[C@H]4[C@H](O)C[C@]5(C)[C@@H](C6=CC(=O)OC6)CC[C@]5(O)[C@@H]4CC[C@]3(O)C2)[C@H](O)[C@H](O)[C@H]1O | inactive |
| C[N+](C)(C)Cc1ccccc1 | inactive |
| COP(=S)(OC)Oc1cc(Cl)c(I)cc1Cl | inactive |
| O=c1oc2ccccc2c(O)c1C(CC(O)c1ccc(-c2ccc(Br)cc2)cc1)c1ccccc1 (configuration not stated) | inactive |
| CN(N=O)C(N)=O | inactive |
| O=S(=O)(F)C(F)(F)C(F)(F)C(F)(F)C(F)(F)F | inactive |
| OCC(c1ccc(Cl)cc1)c1ccc(Cl)cc1 | inactive |
| CCCCC(CC)C(=O)Cl (configuration not stated) | inactive |
| C=CC(F)(C(F)(F)F)C(F)(F)C(F)(F)F (configuration not stated) | inactive |
| CN(C)CCN(C)C | inactive |
| CCCCS(=O)(=O)Cl | inactive |
| Fc1cccc(Cl)c1CCl | inactive |
| Nc1ncn[nH]1 | inactive |
| CCCCOC(C)=O | inactive |
| CC(=O)C(F)(F)C(F)(F)F | inactive |
| C#CCOC(=O)/C=C(C)/C=C/CC(C)CCCC(C)C (configuration not stated) | inactive |
| OC(Cc1ccccc1Cl)(Cn1cncn1)C1(Cl)CC1 (configuration not stated) | inactive |

| Structure (SMILES) | outcome |
| --- | --- |
| Cc1cc(C(F)(C(F)(F)F)C(F)(F)F)ccc1NC(=O)c1cccc(I)c1C(=O)NC(C)(C)CS(C)(=O)=O | inactive |
| CCOc1ccc(N)cc1 | inactive |
| O=C(NC(=O)c1c(F)cccc1F)Nc1cc(Cl)c(Oc2ncc(C(F)(F)F)cc2Cl)c(Cl)c1 | inactive |
| CN(N=O)c1ccc([N+](=O)[O-])cc1 | inactive |
| CCOC(=O)C(SP(=S)(OC)OC)c1ccccc1 (configuration not stated) | inactive |
| COC(F)(C(F)(F)C(F)(F)F)C(F)(C(F)(F)F)C(F)(F)F (configuration not stated) | inactive |
| OC(Cc1ccccc1Cl)(Cn1[nH]cnc1=S)C1(Cl)CC1 (configuration not stated) | inactive |
| CC(F)(F)CC(F)(F)F | inactive |
| O=C/C(Cl)=C(/Cl)C(=O)O | inactive |
| COc1nn(C(=O)NS(=O)(=O)c2ccccc2OC(F)(F)F)c(=O)n1C | inactive |
| Cc1ccc(CCl)cc1 | inactive |
| Cl[C@H]1OCCO[C@@H]1Cl | inactive |
| NC(=O)CCl | inactive |
| CC(C)[C@@H](Nc1ccc(C(F)(F)F)cc1Cl)C(=O)OC(C#N)c1cccc(Oc2ccccc2)c1 (some centres not stated) | inactive |
| Cc1cc(C(C)(C)c2ccc(O)c(C)c2)ccc1O | inactive |
| CC1(C)[C@H](C(=O)O[C@H](C#N)c2cccc(Oc3ccccc3)c2)[C@@H]1/C=C(\Cl)C(F)(F)F | inactive |
| ClCCCCl | inactive |
| Cc1ccccc1OP(=O)(Oc1ccccc1)Oc1ccccc1 | inactive |
| CCN(N=O)C(N)=O | inactive |
